High-throughput results: PubChem, several laboratories
Rows were chosen to be rich in hits. Some 1.2% of all compounds tested hit in one or more screens of this group.
HIF act – HIF pathway transcriptional activation. U2OS HRE-luciferase reporter, luminescence; normalized: DMSO 0%, desferrioxamine 100%. activation, % at 7.5 µM (by protocol). actives 0.32% (n = 300,000). AID 1910;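 active = mean activation of at least 10% of the iron chelator positive control signal, with at least half of replicates also reaching 10%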
LANA-H2B inh – blocks KSHV LANA binding to histone H2A/H2B; AID 2629; Q9QR71; cell-free LANA-H2A/H2B peptide, fluorescence polarization; actives 0.6% (n = 320,000); inhibition, % (test concentration not listed); in the data active = inhibition mostly above about 10%, no sharp cut-off; inactive = mostly below about 6.7%
Yeast superoxide – lowers age-related superoxide in aged yeast cells. S. cerevisiae aged cells, superoxide DHE fluorescence; stronger effect = lower value. superoxide response (% of plate mean), % at 10 µM. actives 0.18% (n = 330,000);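 active = superoxide response under a set limit, about three screen SD below normal, cut at about 65% in these data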;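 note: yeast aged for seven days with compound at 30 °C before DHE staining; 100% = average MFI of all compound-treated wells on the plate with controls excluded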
HDAC3 inh – human HDAC3 inhibition. recombinant HDAC3, fluorogenic peptide/trypsin coupled, fluorescence. actives 0.15% (n = 320,000). inhibition, % at 8.3 µM. O15379; in the data active = inhibition above about 26%, passing the limit was not always enough
Target sequence (O15379 whole entry, looked up): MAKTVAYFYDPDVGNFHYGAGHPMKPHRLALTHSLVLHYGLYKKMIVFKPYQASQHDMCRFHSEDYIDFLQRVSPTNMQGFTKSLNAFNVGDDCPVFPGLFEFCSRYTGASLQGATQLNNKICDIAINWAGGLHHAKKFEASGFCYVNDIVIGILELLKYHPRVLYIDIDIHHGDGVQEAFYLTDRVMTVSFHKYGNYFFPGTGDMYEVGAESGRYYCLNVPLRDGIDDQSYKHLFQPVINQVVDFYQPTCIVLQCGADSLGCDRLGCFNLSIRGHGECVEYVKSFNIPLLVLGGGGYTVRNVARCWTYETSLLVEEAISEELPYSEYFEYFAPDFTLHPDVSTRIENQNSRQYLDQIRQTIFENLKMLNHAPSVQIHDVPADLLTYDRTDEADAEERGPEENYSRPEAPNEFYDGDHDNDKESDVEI
Superoxide pick – confirmation of caloric restriction mimetics inhibiting yeast age-related superoxide. shares compounds with Yeast superoxide. S. cerevisiae aging, superoxide DHE fluorescence; stronger effect = lower value. superoxide response (% of plate), % at 10 µM. actives 1% (n = 850);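 active = superoxide signal below 65% of the plate average of sample wells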;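 note: cells aged with compound for 7 days at 30 degrees C before staining; 100% equals mean DHE fluorescence of all compound wells on the plate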
DHE fluor count – compound alters DHE oxidation or fluorescence in yeast. shares compounds with Yeast superoxide. S. cerevisiae BY4741, flow cytometry; stronger effect = lower value. fluorescence response, % at 10 µM. 850 tested, under 10 active. AID 435000;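 active = fluorescence response below 15%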;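 note: percent of the mean fluorescence averaged over all compound wells on the plate; lower means stronger quenching of DHE signal or ROS scavenging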
Starred values were filed as active, the others as inactive.

Results for O=C(c1cccc(F)c1)N1CCN(c2cccc(Cl)c2)CC1 ?
HIF act: 3; LANA-H2B inh: 4; Yeast superoxide: 92; HDAC3 inh: -9; Superoxide pick: 96; DHE fluor count: 92

Results for Cc1cc(C)c2nc(NC(=O)[C@@H](NC(=O)c3cccc(S(=O)(=O)N4CCOCC4)c3)C(C)C)sc2c1 ?
HIF act: -1; LANA-H2B inh: 2; Yeast superoxide: 108; HDAC3 inh: 0

Results for COc1cccc(NC(=O)c2ccc(OC(F)(F)F)cc2)c1 ?
HIF act: 1; LANA-H2B inh: -5; HDAC3 inh: -1

How did COc1ccccc1C(=O)NCCC(=O)N(C)CC(=O)Nc1ccccc1Br do in these assays?
HIF act: 0; LANA-H2B inh: 1; Yeast superoxide: 96; HDAC3 inh: -1

How did Cc1ncc([N+](=O)[O-])n1CC(=O)NC1CCCCCC1 do in these assays?
HIF act: 0; LANA-H2B inh: 3; Yeast superoxide: 101

Results for N=c1oc2cc(O)ccc2cc1C(=O)Nc1ccc(Cl)cc1 ?
HIF act: -1; LANA-H2B inh: -4; Yeast superoxide: 50*; HDAC3 inh: -42; Superoxide pick: 96; DHE fluor count: 65

Results for CCc1cc2c(=O)c(-c3nc(C)cs3)coc2cc1O ?
HIF act: 2; LANA-H2B inh: 2; Yeast superoxide: 107; HDAC3 inh: 1

What do the screens show for `O=C(Nc1cccc(-c2cn3c(n2)SCC3)c1)c1ccc(Br)o1`?
LANA-H2B inh: 1; Yeast superoxide: 136; HDAC3 inh: 0

What do the screens show for `Cc1cc(Cl)ccc1OCCCC(=O)NNC(=O)c1ccncc1`?
LANA-H2B inh: 1; Yeast superoxide: 92; HDAC3 inh: 0

How did COC(=O)c1scc(C)c1NC(=O)c1ccccc1F do in these assays?
HIF act: 1; LANA-H2B inh: -3; Yeast superoxide: 111; HDAC3 inh: 2

What do the screens show for `CCOC(=O)c1c(-c2ccccc2)oc2ccc(O)cc12`?
HIF act: 0; LANA-H2B inh: -5; Yeast superoxide: 99; HDAC3 inh: -7

What do the screens show for `O=C(c1cccnc1)N1CCN(c2ccc(Cl)cc2)CC1`?
LANA-H2B inh: 0; Yeast superoxide: 44*; HDAC3 inh: -2; Superoxide pick: 111; DHE fluor count: 89

What do the screens show for `O=C(OCc1cnc(Cl)s1)c1cccc(Cl)c1Cl`?
HIF act: 0; LANA-H2B inh: -1; Yeast superoxide: 94; HDAC3 inh: -8

Results for Cc1ccc(C(=O)Oc2cc(N)n(S(=O)(=O)c3ccc(F)cc3)n2)cc1 ?
HIF act: 0; LANA-H2B inh: -3; Yeast superoxide: 87; HDAC3 inh: -2

Results for Cc1ccc(Nc2nnc(SC(C)C(=O)NCC3CCCO3)s2)cc1 (stereo unspecified) ?
LANA-H2B inh: -2; Yeast superoxide: 110; HDAC3 inh: 8

Results for Cc1ccc(NC(=O)CN(C)C(=O)CSc2ccccc2F)cc1 ?
LANA-H2B inh: 4; Yeast superoxide: 124; HDAC3 inh: -1

What do the screens show for `O=C(COc1ccccc1F)Nc1nnc(-c2ccncc2)s1`?
HIF act: 0; LANA-H2B inh: 2; Yeast superoxide: 55*; HDAC3 inh: -13; Superoxide pick: 115; DHE fluor count: 108

What do the screens show for `CCOc1cccc(-c2nnc(SCC(=O)Nc3ccc(OC)c(OC)c3)n2N)c1`?
HIF act: 0; LANA-H2B inh: 4; Yeast superoxide: 86; HDAC3 inh: 6; Superoxide pick: 92; DHE fluor count: 94

What do the screens show for `C=CCN(Cc1ccc(Cl)s1)C(=O)c1ccc(F)c(S(=O)(=O)N2CCOCC2)c1`?
LANA-H2B inh: -3; Yeast superoxide: 87; HDAC3 inh: 4

What do the screens show for `Cc1ccc([N+](=O)[O-])cc1S(=O)(=O)Nc1ccc(C(=O)N(C)C)cc1`?
HIF act: 0; LANA-H2B inh: 0; Yeast superoxide: 108; HDAC3 inh: 2

Results for C=CCc1ccc(OC)c(OC)c1 ?
HIF act: 0; LANA-H2B inh: -2; Yeast superoxide: 132; HDAC3 inh: -3

What do the screens show for `O=C(c1ccc(Cl)cc1)N1CCN(c2ccc(F)cc2)CC1`?
LANA-H2B inh: -2; Yeast superoxide: 71; HDAC3 inh: 2; Superoxide pick: 89; DHE fluor count: 103

What do the screens show for `Cc1nc2ccccn2c1C(=O)NNC(=O)Nc1cccc(C(F)(F)F)c1`?
HIF act: 0; LANA-H2B inh: -8; Yeast superoxide: 64*; HDAC3 inh: 0; Superoxide pick: 105; DHE fluor count: 89

How did CC[C@@]1(c2cccc(C)c2)C(=O)N(C(=O)OC)N1C(=O)OC do in these assays?
HIF act: -1; LANA-H2B inh: 2; Yeast superoxide: 108; HDAC3 inh: 18

How did COc1cccc(NC(=O)CCS(=O)(=O)c2ccc(Br)cc2)c1 do in these assays?
HIF act: -6; LANA-H2B inh: -1; Yeast superoxide: 50*; HDAC3 inh: -3; Superoxide pick: 102; DHE fluor count: 106

What do the screens show for `COc1ccc(NC(=O)CSc2nnc(C)s2)cc1S(=O)(=O)N1CCOCC1`?
Yeast superoxide: 97

How did O=c1c2ccc(Cl)cc2nc(-c2ccc([N+](=O)[O-])cc2)n1O do in these assays?
HIF act: 0; LANA-H2B inh: -3; Yeast superoxide: 54*; HDAC3 inh: 6; Superoxide pick: 87; DHE fluor count: 90

How did COc1cccc(NC(=O)CSc2nnc(-c3cccc(OC(C)C)c3)n2N)c1 do in these assays?
HIF act: 2; LANA-H2B inh: 5; Yeast superoxide: 90; Superoxide pick: inactive; DHE fluor count: 101

How did O=C(c1cccnc1)N1CCN(c2ccccc2Cl)CC1 do in these assays?
HIF act: -1; LANA-H2B inh: -1; Yeast superoxide: 97; HDAC3 inh: 0; Superoxide pick: 117; DHE fluor count: 91

How did CCNC(=O)N1c2ccc(OC)cc2C(C)=CC1(C)C do in these assays?
HIF act: 0; LANA-H2B inh: -1; Yeast superoxide: 61*; HDAC3 inh: 3; Superoxide pick: 110; DHE fluor count: 112
